M1 antag: antagonists of human M1 muscarinic receptor; actives 1.3% (n = 360,000); inhibition, % at 3 µM; P11229; CHO-K1 hM1, Fluo-8 calcium fluorescence, ACh EC80 antagonist;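 active = percent inhibition above its own plate's cutoff, namely the mean of that plate's compound wells plus 3 SD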;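 note: peak over basal fluorescence ratio during 140 s after agonist addition; 0% = ACh EC80 plus DMSO and 100% = DMSO alone without agonist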
Target sequence (P11229 whole entry, looked up): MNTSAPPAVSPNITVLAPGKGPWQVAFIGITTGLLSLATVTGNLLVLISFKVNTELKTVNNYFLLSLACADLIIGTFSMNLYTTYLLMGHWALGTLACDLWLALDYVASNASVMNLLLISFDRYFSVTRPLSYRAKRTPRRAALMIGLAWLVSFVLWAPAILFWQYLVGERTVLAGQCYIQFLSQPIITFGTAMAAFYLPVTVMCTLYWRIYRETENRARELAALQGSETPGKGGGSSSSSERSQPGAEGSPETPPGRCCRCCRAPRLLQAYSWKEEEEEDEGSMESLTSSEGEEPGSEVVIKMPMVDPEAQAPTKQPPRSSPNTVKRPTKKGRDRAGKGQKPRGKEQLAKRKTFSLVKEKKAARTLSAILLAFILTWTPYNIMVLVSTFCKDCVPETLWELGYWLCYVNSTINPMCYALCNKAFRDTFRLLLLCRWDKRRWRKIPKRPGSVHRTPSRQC
CHRM4 PAM: potentiates acetylcholine response at human M4 receptor; P08173; CHO-K1 hM4/Gqi5, Fluo-8 calcium fluorescence, ACh EC20; 0% = ACh EC20, 100% = maximal ACh; activation, % at 3 µM; actives 0.4% (n = 360,000); AID 624126;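 active = activation above its plate's cutoff, the mean activation of sample wells plus 3 SD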
CHRM4 agonist: CHRM4 agonism in calcium assay; P08173; CHO-K1 hM4/Gqi5, Fluo-8 calcium fluorescence; vehicle 0%, full acetylcholine response 100%; activation, % at 3 µM; actives 0.14% (n = 360,000); AID 624127;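 active = activation above the run mean over all test wells plus 3 SD, cut at about 32% in these data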;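 note: peak over basal fluorescence ratio per well then scaled between controls; 0% = DMSO wells and 100% = acetylcholine at EC100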
CHRM1 agonist: activates human CHRM1 receptor; actives 0.33% (n = 360,000); CHO-K1 hM1, Fluo-8 calcium fluorescence, agonist mode; 0% DMSO, 100% acetylcholine EC100; activation, % at 3 µM; P11229; AID 588814;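 active = activation above the run's mean compound activation plus 3 SD, cut at about 16% in these data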;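 note: peak over basal fluorescence ratio within a 140 s kinetic read after compound addition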
M1 PAM: positive allosteric modulators of human M1 muscarinic receptor; P11229; CHO-K1 hM1, Fluo-8 calcium fluorescence, ACh EC20; 0% = ACh EC20, 100% = maximal ACh; activation, % at 3 µM; actives 0.088% (n = 360,000); AID 588819; in the data active = activation above about 19%, passing the limit was not always enough
M4 antag: blocks acetylcholine activation of human M4 receptor. P08173. CHO-hM4 cells, ACh EC80, Fluo-8 calcium fluorescence. inhibition, % at 3 µM. actives 0.73% (n = 360,000). AID 624125;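 active = inhibition above its plate's cutoff, the mean inhibition of sample wells plus 3 SD, cut at about 27% in these data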;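 note: 0% = acetylcholine EC80 with DMSO and 100% = DMSO without agonist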
The depositor's hits bear a star; . = no result shown; ! = not confirmed by another sample. This is a sample that favours compounds with a hit; in the whole collection about 2.2% have one here.

SMILES | M1 antag | CHRM4 PAM | CHRM4 agonist | CHRM1 agonist | M1 PAM | M4 antag
O=[N+]([O-])c1ccc(N2CCCCCC2)c2nonc12 | 53.2* | -18.6 | 144.4* | 145.4* | -32.7 | 37.9*
CC(C)C[C@@H]1COc2cccc(N3CCN(C)CC3)c2S(=O)(=O)N1 | . | -14.8 | 0.2 | . | . | 70.8*
Fc1ccc(C(OCCN2CCCC2)c2ccc(F)cc2)cc1 | 79.0* | -34.7 | 7.0 | -9.1 | -22.7 | 30.1*
FC(F)(F)c1ccc2c(c1)N(CCCN1CCN(CCCl)CC1)c1ccccc1S2 | 42.5* | -15.8 | 1.5 | -4.7 | -18.0 | 7.9
COc1ccccc1OCC#CCN1CCCCCC1 | 32.9* | -11.0 | -0.1 | -5.7 | -14.7 | 5.4
Cc1ccccc1C(O)(Cc1ccccc1)C1CN2CCC1CC2 (stereo not drawn) | 98.5* | -14.7 | 4.4 | -6.0 | -26.1 | 76.3*
CCOC(=O)COc1ccc(/C=C2\C(=O)NC(=S)N(c3ccc(OC)cc3)C2=O)cc1OC | -3.7 | -1.2 | 0.4 | -5.2 | 3.4 | -3.6
COc1ccc(CN2CCCC(C(=O)c3cccc(Cl)c3)C2)cc1 (stereo not drawn) | 42.2* | -14.3 | 1.6 | -5.3 | -26.9 | 2.8
CN1CCN(c2ncnc3c2cnn3C)CC1 | -11.9 | -1.1 | 0.1 | -1.5 | 9.4 | 8.8
Cc1ccc2c(c1)C1C[N+](C)(CC(=O)c3ccc(Cl)cc3Cl)CCC1N2C(=O)c1ccc(F)cc1 (stereo not drawn) | 34.0* | 0.8 | 12.0 | -5.6 | -18.5 | 4.1
CN1C(=O)N(C)C(=O)C2(Cc3ccccc3N3CCOCC32)C1=O (stereo not drawn) | -12.6 | -4.4 | 0.1 | 1.0 | 8.8 | 0.1
Cc1ccc2c(c1)C1CN(C)CCC1N2C(=O)c1cccs1 (stereo not drawn) | -12.5 | 5.4 | 0.9 | -6.7 | 4.9 | 3.7
O=C1CN=C(c2ccccc2F)c2cc(Cl)ccc2N1 | -20.3 | 1.9 | 1.7 | -1.6 | 0.8 | -27.0
CN1C(=O)C(Cc2cccc3ccccc23)C(=O)N(C)C1=O | -4.2 | -0.1 | 0.5 | -3.2 | 8.1 | 7.5
CCOC(=O)C1=C(C)N(C)C2(C)CC1c1ccccc1O2 (stereo not drawn) | -10.4 | 23.0 | -1.3 | -4.7 | 3.1 | -0.5
c1ccc(CCCN2CCN(CCOC(c3ccccc3)c3ccccc3)CC2)cc1 | 67.8 | -18.0 | 7.0 | -4.8 | -25.5 | 47.4*
Clc1ccccc1CNCCc1c[nH]c2ccccc12 | 26.7 | -3.8 | 1.4 | -3.4 | -5.3 | 4.9
Cc1ccc(NC2=NCCCS2)cc1Cl | 0.8 | -8.9 | 3.0 | -10.1 | -5.4 | 8.0
CC1(C)CN=C(Nc2ccc(F)c(F)c2)S1 | -13.4 | -3.3 | 18.8 | 19.9* | 6.1 | -2.0
CN(C)[C@@H]1C(=O)C(C(N)=O)=C(O)[C@@]2(O)C(=O)C3=C(O)c4c(O)cccc4[C@@](C)(O)C3[C@H](O)C12 (stereo partly drawn) | 64.6 | -17.9 | 5.0 | -0.3 | -27.1 | 48.7*!
CN(C)C(CNC(=O)Cc1c(Cl)cccc1Cl)c1ccccc1 (stereo not drawn) | 96.5* | -19.6 | 0.9 | -15.6 | -37.3 | 17.2
CC(=O)Nc1cc([As](=O)(O)O)ccc1O | -17.8 | -0.4 | 1.1 | 19.7* | -6.2 | -4.8
O=C(CCC(=O)N1C[C@H]2C[C@@H](C1)c1cccc(=O)n1C2)NCc1cccc(C(F)(F)F)c1 | -3.5 | -16.9 | -0.8 | -1.6 | 1.3 | 98.8*
Cc1cc(C)[n+](CCCC[n+]2c(C)cc(C)cc2C)c(C)c1 | 17.0 | 6.9 | 2.2 | -11.2 | -11.3 | -2.1
COC(=O)C(O)(c1ccc(NC(=O)c2cccs2)cc1)C(F)(F)F (stereo not drawn) | -3.5 | -2.9 | 1.3 | -2.9 | 8.8 | -0.3
